Consider 89 molecules from PubChem BioAssay AID1259417 (TB Discovery Research, Infectious Disease Research Institute, 2018).

Screen size: about 1,100 compounds; about 760 (69%) were called active. How the calls were made is not given here. So high a share suggests a set chosen from earlier hits. Some of the results follow.

As a reminder, the inhibition is the relative decrease from the control value, in per cent.

A short description of the test: M. tuberculosis growth inhibition, HTS (AID 1259417).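 Further: bacteria grown with compound for 5 days at 37 °C.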 Particulars: stronger effect = higher value, concentration not given here.
The mark [1] stands for this setting: M. tuberculosis DsRed fluorescence growth inhibition.
Where [2] appears, read: M. tuberculosis growth inhibition.

As to `CCC(C)NCCCOc1ccc(Cl)c2ccccc12` (stereo not drawn), the inhibition is, setting by setting: under setting [1], 97.1% (active); under setting [2], 89.4%.
The matching figures for `O=C(NCCSc1c[nH]c2ccccc12)c1cc2ccccc2oc1=O`: 20.8% (active) and 42.8%.
The matching figures for `O=C1NN=C2C1=NC1(CCCCC1)Cc1ccccc12`: 99.4% (active) and 99%.
On the same counts, the results for `CCOC(=O)c1ccc(NC(=O)c2ccc(C)s2)cc1` are 91.5% (active) and 65.1%.
For the molecule `Cc1cc(C2N=C(N)Nc3nc4ccccc4n32)c(C)n1-c1ccccc1Cl` (stereo not drawn), the inhibition runs as follows: under setting [1], -7.08% (inactive); under setting [2], -25.2%.
On to `Cc1cc(C)cc(Nc2cc(C)nc3c(-c4ccccc4)cnn23)c1`, for which the inhibition is 5.66% (inactive) under setting [1] and 21.5% under setting [2].
The matching figures for `CCOC(=O)COc1ccc(-c2ccc(C)cc2)cc1`: 24.3% (active) and 81.2%.
On the same counts, the results for `O=C(Nc1nnc(-c2ccc(Cl)cc2)o1)c1ccc(Br)cc1` are 94.3% (active) and 95.3%.
The matching figures for `CC1CCc2nc3sc4c(c3c(N)c2C1)CCCC4` (stereo not drawn): 99.8% (active) and 99.6%.
`CCCCNC(=O)c1cc2n(n1)C(C(F)(F)F)CC(c1ccccc1)N2` (stereo not drawn): the inhibition runs as follows: under setting [1], 95.4% (active); under setting [2], 91.8%.
The matching figures for `Oc1ccc(Br)cc1C1=NNC(c2ccc(F)cc2)C1` (stereo not drawn): 99.5% (active) and 100%.
The matching figures for `O=C(Nc1nnc(-c2ccco2)o1)c1cccc(C(F)(F)F)c1`: 88.4% (active) and 94.4%.
`O=S(=O)(Nc1cccc2cccnc12)c1ccc(Br)cc1`: the inhibition is 73.1% (active) under setting [1] and 91.6% under setting [2].
Consider `O=C(CC12CC3CC(CC(C3)C1)C2)Nc1cccc(C(F)(F)F)c1`, for which the inhibition reads like this: under setting [1], 97.7% (active); under setting [2], 85.6%.
On the same counts, the results for `COc1cc(NC(=O)c2ccc3c(c2)OCCO3)ccc1NC(=O)c1ccccc1Cl` are 2.06% (inactive) and 9.67%.
For the molecule `Cc1cccc2sc(N(CCCn3ccnc3)C(=O)c3ccco3)nc12`, the inhibition under setting [1] was 98.6% (active) and the inhibition under setting [2] worked out at 99.8%.
On the same counts, the results for `Cc1ccc(NC(=O)c2cc3cc(Cl)cc(Cl)c3oc2=O)c(C)c1` are 9.67% (active) and 43.2%.
The matching figures for `CCCC(=O)Nc1nnc(-c2cc(C)ccc2C)o1`: 10.9% (active) and 48.8%.
As to `CCOC(=O)CSc1nnc(-c2cc(OC)c(OC)c(OC)c2)o1`, the inhibition by setting is: under setting [1], 85.2% (active); under setting [2], 90.4%.
Turning to `COC(=O)c1c(NC(=O)c2c(F)c(F)c(F)c(F)c2F)sc2c1CCC2`, the inhibition by setting is: under setting [1], 98.2% (active); under setting [2], 95.8%.
On the same counts, the results for `O=C1N(c2ccc3c(c2)OCCO3)C(c2ccccc2)C1(F)F` (stereo not drawn) are 36.5% (active) and 75.8%.
For `C=CCn1c(-c2cccs2)nc2ccccc21`, the inhibition is 97.1% (active) under setting [1] and 100% under setting [2].
On the same counts, the results for `Cc1ccc(-c2nnc(NC(=O)c3ccc(Br)s3)o2)c(C)c1` are 83.8% (active) and 75.7%.
The matching figures for `Clc1ccc(SCCCn2ccnc2)cc1`: 100% (active) and 99.6%.
The matching figures for `O=S(Cc1ccccc1)c1nc2ccccc2s1` (stereo not drawn): 51.3% (active) and 74.9%.
For the molecule `CCOC(=O)COc1ccc(C(=O)NC2CCCCC2)cc1`, the inhibition is 1.79% (inactive) under setting [1] and -15.3% under setting [2].
The matching figures for `O=C(Nc1nnc(-c2cccs2)o1)c1ccco1`: -2.8% (inactive) and -18.4%.
On the same counts, the results for `CCOC(=O)c1cccc(NC(=O)C(Cl)Cl)c1` are 47.5% (active) and 52.3%.
The matching figures for `O=C(Nc1ccc(F)c(Cl)c1)C12CC3CCC(CC(C3)C1)C2`: 100% (active) and 97.2%.
With `Cc1cc(Cl)ccc1NC(=O)CCc1ccc(S(=O)(=O)NCC(C)C)cc1`, the inhibition by setting is: under setting [1], 95.3% (active); under setting [2], 83.6%.
On the same counts, the results for `CNc1nc(SC)nc2ccsc12` are 99.7% (active) and 98.9%.
The matching figures for `COC(=O)c1cc(NC(=O)CC23CC4CC(CC(C4)C2)C3)cc(C(=O)OC)c1`: 11.6% (inactive) and -29%.
As for `O=C(CSc1nnc(Cc2ccccc2)o1)Nc1ccc2c(c1)OCO2`, the inhibition under setting [1] is 5.38% (inactive) and the inhibition under setting [2] is -1.39%.
Turning to `CC(Nc1nc(N2CCN(C(=O)c3ccc(Cl)cc3)CC2)nc2ccccc12)c1ccccc1` (stereo not drawn), the inhibition was 0.606% (inactive) under setting [1] and -19.8% under setting [2].
Turning to `Cc1ccc(C)c(-c2nnc(NC(=O)c3ccc([N+](=O)[O-])o3)o2)c1`, the inhibition by setting is: under setting [1], 12.4% (inactive); under setting [2], 1.93%.
`CC(C)N=c1cc2n(-c3ccc(Cl)cc3)c3ccccc3nc-2cc1Nc1ccc(Cl)cc1`: the inhibition is 100% (active) under setting [1] and 99.5% under setting [2].
With `Cc1cc(C(C)(C)C)ccc1OCCCCn1ccnc1`, the inhibition is, setting by setting: under setting [1], 99.4% (active); under setting [2], 99.7%.
As for `CCn1c(NCc2c(O)ccc3ccccc23)nc2ccccc21`, the inhibition is, setting by setting: under setting [1], 77.8% (active); under setting [2], 89%.
On the same counts, the results for `CCn1cc(C(=O)O)c(=O)c2cc(F)c(N3CCNCC3)cc21` are 96.6% (active) and 97%.
On the same counts, the results for `Clc1cccc(Nc2nc(NCc3ccco3)c3ccccc3n2)c1` are 41.8% (active) and 5.69%.
The matching figures for `c1ccc(CN2CCN(c3nc(-c4ccccc4)nc(-n4ccnc4)n3)CC2)cc1`: 2.46% (inactive) and -9.34%.
With `Cc1cc(OCCCCn2ccnc2)ccc1C(C)C`, the inhibition by setting is: under setting [1], 99.8% (active); under setting [2], 98.9%.
The matching figures for `O=C(Oc1cccc2cccnc12)c1ccccc1F`: 101% (active) and 101%.
The matching figures for `O=S1(=O)C=C(Sc2nnc(-c3ccncc3)o2)c2ccccc21`: 100% (active) and 101%.
The matching figures for `COC(=O)c1ccc(NC(=O)CSc2nc(-c3ccccc3C)ns2)cc1`: 15.6% (active) and 32.6%.
Regarding `CC(NC(=O)c1ccc([N+](=O)[O-])o1)C12CC3CC(CC(C3)C1)C2` (stereo not drawn), the inhibition runs as follows: under setting [1], 70% (active); under setting [2], 75.5%.
On the same counts, the results for `Cc1ccnc(NC(=O)COc2ccc([N+](=O)[O-])cc2)c1` are -0.546% (inactive) and 11.9%.
The matching figures for `COC(=O)CSc1nnc(-c2ccc(Cl)cc2)o1`: 61.4% (active) and 85%.
On the same counts, the results for `CCOC(=O)c1cc(-c2csc(COc3ccc(Cl)cc3)n2)on1` are 100% (active) and 99.5%.
Turning to `CCOC(=O)COc1ccc(S(=O)(=O)Nc2cccc(Cl)c2C)cc1`, the inhibition is, setting by setting: under setting [1], 14.4% (active); under setting [2], 55.5%.
Consider `Cn1c(Sc2cnn(-c3ccccc3)c(=O)c2Br)nnc1-c1ccccc1`, for which the inhibition is 49.6% (active) under setting [1] and 70.7% under setting [2].
On the same counts, the results for `O=C(COc1ccc(C(=O)NCc2ccccc2)cc1)OC1CCCCC1` are 37.7% (active) and 52.9%.
On the same counts, the results for `O=C(Nc1cccc(Br)c1)c1ccc(-c2ccc(Cl)cc2)o1` are 8.23% (inactive) and 21%.
Regarding `CC(C)COc1ccc(-c2nn(-c3ccccc3)cc2C(=O)Nc2nccs2)cc1`, the inhibition is 2.38% (inactive) under setting [1] and -24.1% under setting [2].
The matching figures for `O=C1C(Cl)=C(Nc2ccccc2O)C(=O)N1c1ccccc1`: 96% (active) and 94.9%.
Turning to `CCCOc1ccccc1NC(=O)Nc1ccc(Cl)c(Cl)c1`, the inhibition reads like this: under setting [1], 0.884% (inactive); under setting [2], -14.7%.
On to `Fc1cccc2sc(Nc3nc(-c4ccccn4)cs3)nc12`, for which the inhibition was 99.5% (active) under setting [1] and 101% under setting [2].
With `CC(=O)Oc1c(C(=O)c2ccccc2)sc2ccccc12`, the inhibition under setting [1] is 79.9% (active) and the inhibition under setting [2] was 52.4%.
Take `CCOC(=O)COc1ccc(C(=O)Nc2cccc(Cl)c2C)cc1`: the inhibition by setting is: under setting [1], 97.7% (active); under setting [2], 97.9%.
On the same counts, the results for `N#Cc1nc(-c2cccs2)oc1NCCc1ccccc1` are 100% (active) and 100%.
Turning to `O=C(Nc1nnc(-c2ccc3c(c2)CCCC3)o1)c1cc(Cl)sc1Cl`, the inhibition under setting [1] was 52.2% (active) and the inhibition under setting [2] worked out at 48.6%.
On the same counts, the results for `CCOC(=O)c1cnc(-n2nc(C)cc2C)nc1Nc1ccc(OC)cc1` are 54% (active) and 30.7%.
Turning to `COc1ccc(-c2cc(C(=O)NN=CC=Cc3ccccc3OC)[nH]n2)cc1`, the inhibition is 9.99% (active) under setting [1] and 65% under setting [2].
On the same counts, the results for `CC(=O)N1CCN(c2cc3c(cc2F)c(=O)c(C(=O)O)cn3C2CC2)CC1` are 97.5% (active) and 97.7%.
On the same counts, the results for `CCC(=O)Oc1ccc(C(=O)Nc2cc3oc4ccccc4c3cc2OC)cc1` are 12% (inactive) and 10.7%.
On the same counts, the results for `Oc1cccc2ccc(C=Cc3cccc(F)c3)nc12` are 98.8% (active) and 99.7%.
Consider `C[n+]1c2n(c3ccccc31)N=C(c1cc(C(C)(C)C)c(O)c(C(C)(C)C)c1)CS2`, for which the inhibition reads like this: under setting [1], -2.19% (inactive); under setting [2], 3.98%.
`Cc1ccc2oc(-c3cc(NC(=O)Cc4ccccc4)ccc3Cl)nc2c1`: the inhibition by setting is: under setting [1], 88% (active); under setting [2], 49.9%.
For `CC(C)C(=O)Nc1nnc(-c2ccccc2)o1`, the inhibition reads like this: under setting [1], 1.9% (inactive); under setting [2], 2.21%.
For the molecule `CCc1c(C)c2ccc(OCC(=O)OC)c(C)c2oc1=O`, the inhibition reads like this: under setting [1], 49.4% (active); under setting [2], 89.1%.
`CCOc1ccc2c3c(c(=O)oc2c1OCC)CCCC3`: the inhibition by setting is: under setting [1], 31.8% (active); under setting [2], 41.4%.
The matching figures for `Cc1cc2ncn(Cc3ccc(C(C)C)cc3)c2cc1C`: 90.4% (active) and 98.3%.
Regarding `CC(C)(C)c1ccc(-n2c(=O)[nH]c3c(C(N)=O)nc(CCc4ccccc4)nc32)cc1`, the inhibition under setting [1] is 2.16% (inactive) and the inhibition under setting [2] was -28.9%.
The matching figures for `CCOC(=O)c1sc(NC(=O)CCSc2ccccc2)cc1C`: 96.9% (active) and 84.1%.
For the molecule `CCOc1cc(CNC(C)C23CC4CC(CC(C4)C2)C3)cc(Cl)c1OCC(=O)NC(C)(C)C` (stereo not drawn), the inhibition was 99.2% (active) under setting [1] and 98.2% under setting [2].
For the molecule `COc1ccccc1-c1nnc(Nc2nc3c(F)cccc3s2)o1`, the inhibition by setting is: under setting [1], 30.8% (active); under setting [2], 84.8%.
With `Brc1ccc2ncnc(Nc3ccc(N4CCCC4)cc3)c2c1`, the inhibition by setting is: under setting [1], 100% (active); under setting [2], 99.7%.
Consider `CCOC(=O)COc1c(Cl)cc(C=C(C#N)c2nc3ccc(OC)cc3[nH]2)cc1Cl`, for which the inhibition was 45.4% (active) under setting [1] and 50.3% under setting [2].
For the molecule `Cc1ccc(CSCC(=O)Nc2ccccc2)cc1`, the inhibition reads like this: under setting [1], 3.53% (active); under setting [2], 35.4%.
The matching figures for `Cc1cc(C)n(C(=O)c2ccc([N+](=O)[O-])cc2[N+](=O)[O-])n1`: 0.918% (inactive) and -7.93%.
The matching figures for `CCCCn1c(=O)c(C(=O)Nc2nnc(C(C)C)s2)c(O)c2ccccc21`: 76.9% (active) and 72.9%.
Turning to `Cc1c(Cl)ccc2sc(N(CCCn3ccnc3)C(=O)c3ccco3)nc12`, the inhibition runs as follows: under setting [1], 98.6% (active); under setting [2], 99.5%.
The matching figures for `CN(C)C(=S)Nc1nc2ccccc2s1`: 99.7% (active) and 99.8%.
On the same counts, the results for `Cc1cccnc1Nc1nc(-c2ccccn2)cs1` are 100% (active) and 100%.
The matching figures for `O=C1C=C(c2ccccc2)C(=O)c2ccccc21`: 12% (active) and 58.3%.
For `CCOC(=O)c1c(C)oc2ccc(OC(=O)c3cccs3)cc12`, the inhibition is -0.261% (inactive) under setting [1] and 2.41% under setting [2].
As to `NC(=O)c1c(NC(=O)c2c(F)c(F)c(F)c(F)c2F)sc2c1CCCCCC2`, the inhibition by setting is: under setting [1], 43.3% (active); under setting [2], 78.9%.
The matching figures for `COc1ccc(N2C(=O)C(F)(F)C2c2ccccc2F)cc1` (stereo not drawn): 33.6% (active) and 75.8%.
The matching figures for `O=C(Nc1cccc(Br)c1)c1ccc([N+](=O)[O-])s1`: 6.23% (inactive) and 3.28%.
